Compound activity (PubChem)
Compounds with a hit are over-represented: about 1.1% of the library has one in this group of screens.
TrxR1 substrate: rat thioredoxin reductase 1 substrate activity. O89049. purified TrxR1 substrate turnover, NADPH consumption readout. Potency, µM (doses to about 114 µM), for the others: top-dose activity change, negative = substrate turnover. actives 0.01% (n = 390,000). AID 588456; further: nearly all actives have a fitted effect of over 50% in size
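Rat TrxR1, dispensed at 90 nM, was prereduced with 400 uM NADPH (final) for 5 min at ~22 deg C, then incubated with compound 15 min before 400 uM selenite. A first-read NADPH fluorescence drop versus no-compound background flagged substrates.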
Eya2 phos inh: Eya2 (human) phosphatase inhibition. actives 0.006% (n = 330,000). Potency, µM (doses to about 76.9 µM), inactives show top-dose activity, negative = inhibition, hits mostly inhibitors. recombinant Eya2, OMFP fluorescence dephosphorylation (OMFP is methylfluorescein phosphate). AID 488837
Target sequence (O00167 whole entry, looked up): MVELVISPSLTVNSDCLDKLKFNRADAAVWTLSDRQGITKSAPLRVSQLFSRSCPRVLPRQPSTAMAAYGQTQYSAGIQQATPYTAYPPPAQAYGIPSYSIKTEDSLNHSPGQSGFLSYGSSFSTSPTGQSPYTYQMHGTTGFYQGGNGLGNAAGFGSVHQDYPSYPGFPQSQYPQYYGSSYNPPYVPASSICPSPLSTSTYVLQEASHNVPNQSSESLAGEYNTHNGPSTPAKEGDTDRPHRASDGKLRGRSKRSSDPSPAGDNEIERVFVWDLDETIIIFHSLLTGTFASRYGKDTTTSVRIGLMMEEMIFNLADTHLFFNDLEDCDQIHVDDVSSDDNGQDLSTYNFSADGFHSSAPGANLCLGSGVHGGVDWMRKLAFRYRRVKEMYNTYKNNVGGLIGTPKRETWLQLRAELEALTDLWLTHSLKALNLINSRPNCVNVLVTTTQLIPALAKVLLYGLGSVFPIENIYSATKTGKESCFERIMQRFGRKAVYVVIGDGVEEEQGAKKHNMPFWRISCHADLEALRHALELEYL
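Eya2 (0.2 uM) preincubated 10 min at ambient with compound, then OMFP substrate added at 50 uM; 10 min reaction in 50 mM HEPES pH 7.5, 50 mM NaCl, 5 uM MgCl2, 0.05% BSA, 1 mM DTT. Fluorescence read at Ex 485/Em 525 nm.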
mIDH1 inhibitor: inhibitors of human mutant IDH1 R132H | AID 602179 | Potency, µM (top dose mostly 76.6 µM), for the others: at the top dose activity change, negative = inhibition, usual class: inhibitors | actives 0.093% (n = 390,000) | IDH1-R132H enzyme, NADPH consumption, diaphorase/resazurin fluorescence | O75874; further: nearly all actives have a fitted effect of over 65% in size
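IDH1-R132H (0.5 ug/mL dispensed) in pH 7.5 Tris buffer was preincubated 30 min with compound, then given a substrate mix of 0.016 mM NADPH and 2 mM alpha-KG for 80 min at room temperature; remaining NADPH was read by diaphorase/resazurin fluorescence.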
RGS4 inh: blocks human RGS4-accelerated GTP hydrolysis; P49798; Transcreener GDP fluorescence polarization, RGS4-accelerated GTP hydrolysis; Potency, µM (top dose mostly 114 µM), for the others: top-dose activity change, negative = inhibition, most hits filed as inhibitors; actives 0.039% (n = 390,000); AID 504845; further: nearly all actives have a fitted effect of over 75% in size
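MLSMR compounds (23 nl, pin-transferred) preincubated 10 min at room temperature with a 500nM (2x) first reagent, then RGS4 at 900nM (2x) plus Transcreener GDP mix added; fluorescence polarization (620/688 nm) read before and after 90 min at 30 °C.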
TrxR1 inh: rat TrxR1 inhibition; O89049; recombinant rTrxR1, NADPH fluorescence consumption, selenite substrate; Potency, µM (titrated, usually from 114 µM), without a hit: top-dose activity change, negative = inhibition, actives largely listed as inhibitors; actives 1% (n = 390,000); AID 588453; further: nearly all actives have a fitted effect of over 65% in size
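Rat TrxR1 (90 nM in the dispensed reagent) was pre-reduced with 400 uM NADPH for 5 min at room temperature, then incubated with compound for 15 min. After 400 uM selenite was added, NADPH fluorescence (Ex 340/Em 450 nm) was followed for 8 min.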
An asterisk follows results filed as active; [ ] = remark or other dose. The call rests on the fitted dose curve; in most records, active means well fitted curve in the direction sought with a large enough effect; inconclusive means small, poorly fitted or top-dose-only effect, or another doubt; inactive means no such curve, though single readings can be large; an effect the other way counts as inactive or inconclusive. On the % scale 0 is the no-effect control and ±100 the full control effect; potency means the concentration at half of the fitted maximal effect.

For Cc1ccc(S(=O)(=O)CCC(=O)N(CCCN2CCOCC2)c2nc3ccccc3s2)cc1 the results were TrxR1 substrate -2%, Eya2 phos inh 14%, mIDH1 inhibitor 1%, RGS4 inh -17% and TrxR1 inh 28µM*.
Screening COc1ccc(OC)c(NS(=O)(=O)c2cc3c(cc2Cl)N(C(C)=O)CCO3)c1 returned TrxR1 substrate 9%[11.4 µM], mIDH1 inhibitor 2%, RGS4 inh 13% and TrxR1 inh 18µM*.
For O=C(NC1CCCCC1)C(c1ccco1)N(C(=O)c1csnn1)c1ccccc1 (stereo unspecified) the results were TrxR1 substrate -7%, Eya2 phos inh -12%, mIDH1 inhibitor -4%, RGS4 inh -7% and TrxR1 inh 6%.
Screening O=C1NCCCC2c3c(cc(Br)c(O)c3Br)OC12N1CCCCC1 (stereo unspecified) returned TrxR1 substrate 1%, Eya2 phos inh 23%, mIDH1 inhibitor 3%, RGS4 inh inconclusive and TrxR1 inh 25µM*.
COc1ccc(CSc2ccc(-c3nc4ccccn4c3NCc3ccccc3)cc2OC)cc1 was read as TrxR1 substrate 86%[57.1 µM], Eya2 phos inh -6%, mIDH1 inhibitor 5%, RGS4 inh -21% and TrxR1 inh 25%[57.1 µM].
For Cc1cc(C)c2c(c1)NC(C(=O)O)C1CC=CC21 (stereo unspecified) the results were TrxR1 substrate 2%, Eya2 phos inh -7%, mIDH1 inhibitor -8%, RGS4 inh inconclusive and TrxR1 inh 4µM*.
CN(C)c1ccnc2c[cH-]cc12.[Fe].c1ccc(-[c-]2[c-](-c3ccccc3)[c-](-c3ccccc3)[c-](-c3ccccc3)[c-]2-c2ccccc2)cc1 (stereo unspecified) was read as TrxR1 substrate 6%[57.1 µM], Eya2 phos inh -5%, mIDH1 inhibitor -12%, RGS4 inh -4% and TrxR1 inh 19%[57.1 µM].
Screening O=C(CCl)N(C/C=C/c1ccccc1)c1ccc2c(c1)OCCO2 returned TrxR1 substrate 1%[57.1 µM], Eya2 phos inh -3%, mIDH1 inhibitor -7%, RGS4 inh -9% and TrxR1 inh 7.9µM*.
Nc1nc(Sc2ccc([N+](=O)[O-])c3nonc23)c2[nH]cnc2n1 was read as TrxR1 substrate -32%, mIDH1 inhibitor 18%, RGS4 inh -120% and TrxR1 inh 1.3µM*.
O=C(CCN1CCCC1Cc1ccccc1)c1ccc2c(c1)OCCO2 (stereo unspecified) was read as TrxR1 substrate 3%, mIDH1 inhibitor 4%, RGS4 inh -104% and TrxR1 inh 0.32µM*.
Screening O=C(CSc1nc(Nc2ccccc2)nc(N2CCOCC2)n1)Nc1cccc([N+](=O)[O-])c1 returned TrxR1 substrate 1%, Eya2 phos inh 1%, mIDH1 inhibitor 3%, RGS4 inh -11% and TrxR1 inh 21%.
Screening Oc1c(Br)cc(Br)c2cccnc12 returned TrxR1 substrate 9%, mIDH1 inhibitor 3%, RGS4 inh -14% and TrxR1 inh 6%.
Cc1cc(C(c2nnnn2Cc2ccccc2)N2CCOCC2)c(C)n1-c1ccc2c(c1)OCO2 (stereo unspecified) was read as TrxR1 substrate 7%, Eya2 phos inh -6%, mIDH1 inhibitor 6%, RGS4 inh -27% and TrxR1 inh 7.9µM*.
Screening Cn1c(SCC(=O)N/N=C/C=C/c2ccccc2[N+](=O)[O-])nc2ccccc21 returned TrxR1 substrate -3%, Eya2 phos inh -1%, mIDH1 inhibitor 3%, RGS4 inh -28% and TrxR1 inh -1%.
Screening N#CC(C#N)=C1C=CC=CN1/C(=C\c1ccco1)C(=O)c1ccc(-c2ccccc2)cc1 returned TrxR1 substrate 2%, Eya2 phos inh -8%, mIDH1 inhibitor -3%, RGS4 inh inconclusive and TrxR1 inh 7.1µM*.
COc1ccccc1C1C(C(=O)c2cc3ccccc3o2)=C(O)C(=O)N1CCN1CCOCC1 (stereo unspecified) was read as TrxR1 substrate -10%, Eya2 phos inh -9%, mIDH1 inhibitor -1%, RGS4 inh -49% and TrxR1 inh 22µM*.
CCc1cccc(NC(=O)CSC2=NS(=O)(=O)c3ccccc32)c1 was read as TrxR1 substrate 3%[57.1 µM], Eya2 phos inh 7%, mIDH1 inhibitor -7%, RGS4 inh inconclusive and TrxR1 inh 3.2µM*.
For CC(=O)N1c2ccc(S(=O)(=O)NCCC(=O)Nc3ccc(Cl)cc3)cc2CC1C (stereo unspecified) the results were mIDH1 inhibitor -5%.
CS(=O)(=O)c1ccc(C(=O)OCC(=O)Nc2cccnc2Cl)cc1[N+](=O)[O-] was read as TrxR1 substrate 3%, Eya2 phos inh -23%, mIDH1 inhibitor 17%, RGS4 inh -23% and TrxR1 inh 2.5µM*.
CC[C@@]1(c2cccc(C)c2)C(=O)N(C(=O)OC)N1C(=O)OC was read as TrxR1 substrate 4%, Eya2 phos inh -3%, mIDH1 inhibitor -1%, RGS4 inh -17% and TrxR1 inh 2µM*.
`Cc1cc(C)nc(SCc2cc(=O)c(OC(=O)c3ccc(S(=O)(=O)N(C)C)cc3)co2)n1` gave TrxR1 substrate -2%, Eya2 phos inh -2%, mIDH1 inhibitor 0%, RGS4 inh -14% and TrxR1 inh 50µM*.
Screening Cc1ccc(N=Cc2nc(-c3ccco3)oc2O)cc1 returned TrxR1 substrate 8%, Eya2 phos inh -16%, mIDH1 inhibitor 9%, RGS4 inh 17% and TrxR1 inh -33%.
O=C(Nc1cc(S(=O)(=O)N2CCOCC2)ccc1O)c1ccc2c(c1)S(=O)(=O)c1ccccc1C2=O was read as TrxR1 substrate -1%[57.1 µM], Eya2 phos inh 0%, mIDH1 inhibitor -10%, RGS4 inh inconclusive and TrxR1 inh 6%[57.1 µM].
CCOC(=O)C(Cc1ccccc1)(NC(C)=O)C(=O)OCC was read as TrxR1 substrate 9%[2.29 µM], Eya2 phos inh -22%, mIDH1 inhibitor 0%, RGS4 inh -34% and TrxR1 inh -1%[2.29 µM].
O=C(CSc1nc2ccccc2o1)N/N=C/c1ccco1 was read as TrxR1 substrate 0%, Eya2 phos inh -2%, mIDH1 inhibitor 5%, RGS4 inh 7% and TrxR1 inh 33%.
COC(=O)c1ccccc1NC(=O)c1nc(S(=O)(=O)Cc2ccccc2)ncc1Cl was read as TrxR1 substrate 8%, Eya2 phos inh 1%, mIDH1 inhibitor 2%, RGS4 inh -32% and TrxR1 inh 8.9µM*.
`S=C(NCCCc1cnc[nH]1)NCCCN(Cc1ccc(Cl)cc1)c1ccc(-c2ccccc2)cn1` gave TrxR1 substrate -3%, RGS4 inh -14% and TrxR1 inh 89µM*.
For O=C(O)c1ccc(NS(=O)(=O)c2ccc3c(c2)OCCO3)cc1 the results were TrxR1 substrate 10%[57.1 µM], Eya2 phos inh 28%, mIDH1 inhibitor -3%, RGS4 inh 11% and TrxR1 inh 8%[57.1 µM].
